Laboratory results taken from the supplement of paper PMC12340860.
± gives the standard deviation of the averaged measurements.

What follows are molecules tested on Caenorhabditis elegans infected with Nematocida parisii (assay: progeny production of N. parisii-infected C. elegans relative to uninfected control; higher = stronger inhibition of microsporidia infection (rescue of reproduction)). Details: 60 µM; incubation time 5 days; spore dose (spores/uL): 18000.
Method: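 C. elegans N2 L1 larvae (100 per well, 96-well plate, K-medium with 5x E. coli OP50, 1% DMSO) were infected with Nematocida parisii spores (18,000 spores/uL) that had been pre-incubated for 1 h with each BU-CMD library compound at 60 uM. Plates were incubated 5 days at 21 C with shaking. Progeny were stained with rose bengal, scanned on a flatbed scanner and counted with WorMachine. Progeny number is expressed as % of uninfected DMSO controls on the same plate; three biological replicates per compound; hits were compounds with at least 60% progeny production.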
In the case of `COC(=O)[C@@H]1[C@@H](c2ccccc2)[C@]2(c3ccc(OC)cc3)Oc3cc(OC)cc(OC)c3[C@@]23N=C(C)N[C@@]13O`, the progeny production is reported as 14.3 ± 4%.
For `CONC(=O)[C@H]1[C@@H](O)[C@@]2(O)c3c(OC)cc(OC)cc3O[C@@]2(c2ccc(OC)cc2)[C@@H]1c1ccccc1`, the progeny production was 13.2 ± 4.2%.
For `COC(=O)[C@@H]1[C@@H](c2ccccc2)[C@]2(c3ccc(OC)cc3)Oc3cc(OC)cc(OC)c3[C@@]23N=C(C2CC2)N[C@@]13O`, the progeny production was 8.05 ± 3.6%.
